Data published in PubChem BioAssay (Tox21).
The source made the active and inactive calls. Calls come from the whole dose curve; as a rule, active = well fitted curve in the direction sought with a large enough effect in the repeat runs; inconclusive = weak or mixed curves; inactive = flat fitted curve, though single readings scatter.

Assays:
[1] = qHTS assay to test for compound auto fluorescence at 535 nm (green) in HEK293 cells (AID 720680)
[2] = qHTS assay to test for compound auto fluorescence at 460 nm (blue) in HEK293 cell free culture (AID 720681)
Method in brief: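 Blue fluorescence (Ex 405/Em 460 nm, triamterene-equivalent) was read immediately after pin transfer of compound or DMSO into medium (DMEM, 10% FBS) without cells.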

[3] = qHTS assay to test for compound auto fluorescence at 535 nm (green) in HEK293 cell free culture (AID 720682)
Method in brief: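 No cells present: wells hold DMEM supplemented with 10% FBS, into which compound or vehicle is pinned. Green emission is then recorded (485 nm excitation, 535 nm emission) and scaled to fluorescein.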

[4] = qHTS assay to test for compound auto fluorescence at 590 nm (red) in HEK293 cell free culture (AID 720683)
Method in brief: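 Red-channel autofluorescence of compounds in culture medium (DMEM, 10% FBS), no cells, measured at 540/590 nm. Rose Bengal sodium is the reference fluorophore for equivalence.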

[5] = qHTS assay to test for compound auto fluorescence at 590 nm (red) in HepG2 cell free culture (AID 720684)
Method in brief: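 No cells present: MEM + 10% FBS only. Compound pinned in, red label read (540/590 nm). Activity = fluorescence equivalent to Rose Bengal sodium.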

[6] = qHTS assay to test for compound auto fluorescence at 460 nm (blue) in HepG2 cell free culture (AID 720685)
Method in brief: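 Cell-free plates of MEM plus 10% FBS received 23 nL compound or DMSO vehicle; blue-channel (405/460 nm) intensity scored against triamterene as reference fluorophore.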

[7] = qHTS assay to test for compound auto fluorescence at 535 nm (green) in HepG2 cell free culture (AID 720686)
[8] = qHTS assay to test for compound auto fluorescence at 460 nm (blue) in HepG2 cells (AID 720687)
Method in brief: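 Blue-channel autofluorescence (Ex/Em 405/460 nm, triamterene-equivalent) was measured after 1 hr compound exposure at 37 C, 5% CO2. Cells were HepG2, plated overnight at 37 C in MEM plus 10% FBS.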
% is set by controls: 0 for no effect and ±100 for the full control effect.

O=C1c2c(O)ccc(O)c2C(=O)c2c(NCCNCCO)ccc(NCCNCCO)c21
inactive: fluorescence, % of fluorescein [1] 0.0058% [at 18.6 µM] | fluorescence, % of fluorescent control [2] -0.133% [at 18.6 µM] | activity change [3] -0.248% [at 18.6 µM, active compounds read high] | fluorescence, % of fluorescent control [4] -0.213% [at 18.6 µM] | fluorescence, % of Rose Bengal [5] -0.463% [at 18.6 µM] | fluorescence, % of fluorescent control [6] -0.123% [at 18.6 µM] | fluorescence, % of fluorescein control [7] -0.22% [at 18.6 µM] | fluorescence, % of fluorescent control [8] -0.0158% [at 18.6 µM]

Cc1cccc(C)c1NC(=O)CN1CCN(CCCC(c2ccc(F)cc2)c2ccc(F)cc2)CC1
inactive: fluorescence, % of fluorescein [1] 0.0034% [at 18.6 µM] | fluorescence, % of fluorescent control [2] -0.178% [at 18.6 µM] | activity change [3] 0.0074% [at 18.6 µM, active compounds read high] | fluorescence, % of fluorescent control [4] -0.297% [at 18.6 µM] | fluorescence, % of Rose Bengal [5] -0.0617% [at 18.6 µM] | fluorescence, % of fluorescent control [6] -0.0263% [at 18.6 µM] | fluorescence, % of fluorescein control [7] 0.0052% [at 18.6 µM] | fluorescence, % of fluorescent control [8] -0.0418% [at 18.6 µM]

COc1cccc(CCc2ccccc2OCC(CN(C)C)OC(=O)CCC(=O)O)c1 (stereo not drawn)
inactive: Potency [1] | Potency [2] | Potency [3] | Potency [4] | Potency [5] | Potency [6] | Potency [7] | Potency [8]

CCCCCCCCCCCCN(CCO)CCO
inactive: Potency [1] | Potency [2] | Potency [3] | Potency [4] | Potency [5] | Potency [6] | Potency [7] | Potency [8]

O=C1NCCN1CCN1CCC(c2cn(-c3ccc(F)cc3)c3ccc(Cl)cc23)CC1
inactive: Potency [1] | Potency [2] | Potency [3] | Potency [4] | Potency [5] | Potency [6] | Potency [7] | Potency [8]

O[C@@H](c1cc(C(F)(F)F)nc2c(C(F)(F)F)cccc12)[C@H]1CCCCN1
inactive: Potency [1] | Potency [2] | Potency [3] | Potency [4] | Potency [5] | Potency [6] | Potency [7] | Potency [8]

O=C1C=CC(=O)N1c1ccccc1
inactive: Potency [1] | Potency [2] | Potency [3] | Potency [4] | Potency [5] | Potency [6] | Potency [7] | Potency [8]

NC(=O)c1nc(-c2cccc(-c3cc(F)ccc3OCC(F)(F)C(F)(F)F)c2)n[nH]1
inactive: Potency [1] | Potency [2] | Potency [3] | Potency [4] | Potency [5] | Potency [6] | Potency [7] | Potency [8]

CCCCCCCC/C=C\CCCCCCCC(=O)N(C)CC(=O)O
inactive: Potency [1] | Potency [2] | Potency [3] | Potency [4] | Potency [5] | Potency [6] | Potency [7] | Potency [8]

CN1CCN(C2Cc3ccccc3Sc3ccc(Cl)cc32)CC1 (stereo not drawn)
inactive: Potency [1] | Potency [2] | Potency [3] | Potency [4] | Potency [5] | Potency [6] | Potency [7] | Potency [8]

CCCCCCCOC(=O)c1ccc(O)cc1
inactive: Potency [1] | Potency [2] | Potency [3] | Potency [4] | Potency [5] | Potency [6] | Potency [7] | Potency [8]

CCCCCCCCCCCCOC(=O)c1cc(O)c(O)c(O)c1
inactive: Potency [1] | Potency [2] | Potency [3] | Potency [4] | Potency [5] | Potency [6] | Potency [7] | Potency [8]

CCOC(=O)C1=C(C)NC(C)=C(C(=O)OCC)C1c1ccccc1/C=C/C(=O)OC(C)(C)C
inactive: Potency [1] | Potency [2] | Potency [3] | Potency [4] | Potency [5] | Potency [6] | Potency [7] | Potency [8]

C(=C/c1ccccc1)/c1ccccc1
inactive: Potency [1] | Potency [2] | Potency [3] | Potency [4] | Potency [5] | Potency [6] | Potency [7] | Potency [8]

Clc1ccc(C(Cn2ccnc2)OCc2ccsc2Cl)c(Cl)c1 (stereo not drawn)
inactive: Potency [1] | Potency [2] | Potency [3] | Potency [4] | Potency [5] | Potency [6] | Potency [7] | Potency [8]

COC(=O)NCCC[Si](OC)(OC)OC
inactive: Potency [1] | Potency [2] | Potency [3] | Potency [4] | Potency [5] | Potency [6] | Potency [7] | Potency [8]

CCN(CC)CCCN(c1ccccc1)C1Cc2ccccc2C1
inactive: Potency [1] | Potency [2] | Potency [3] | Potency [4] | Potency [5] | Potency [6] | Potency [7] | Potency [8]

Cc1cc2c(C(C)C)c(O)c(O)c(C=O)c2c(O)c1-c1c(C)cc2c(C(C)C)c(O)c(O)c(C=O)c2c1O
inactive: Potency [1] | Potency [2] | Potency [3] | Potency [4] | Potency [5] | Potency [6] | Potency [7] | Potency [8]

CCCSS/C(CCO)=C(\C)N(C=O)Cc1cnc(C)nc1N
inactive: Potency [1] | Potency [2] | Potency [3] | Potency [4] | Potency [5] | Potency [6] | Potency [7] | Potency [8]

CC(C)=C1CC[C@@H](C)CC1=O
inactive: Potency [1] | Potency [2] | Potency [3] | Potency [4] | Potency [5] | Potency [6] | Potency [7] | Potency [8]

C=CC(C)(CCC=C(C)C)OC(=O)/C=C/c1ccccc1 (stereo not drawn)
inactive: Potency [1] | Potency [2] | Potency [3] | Potency [4] | Potency [5] | Potency [6] | Potency [7] | Potency [8]
